The target of test [1] is human Peroxisome Proliferator-activated Receptor alpha (PPARa), PPARA (gene 5465) (UniProt Q07869). Nature of the test: ATG_PPARa_TRANS: Attagene TRANS-FACTORIAL HepG2 Assay for human Peroxisome Proliferator-activated Receptor alpha (PPARa) (AID 2283001).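 As to AC50: potency for gain of reporter signal over DMSO so agonist or activator.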 The procedure, abridged:
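HepG2 cells transiently transfected with multiplexed GAL4-UAS reporters driven by exogenous chimeric NR-Gal4 proteins; reporter mRNA measured after 24 h dosing. Read-out by RT-PCR, 6-FAM labelling, HpaI digestion and capillary electrophoresis; gain of signal versus DMSO.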

For test [2], the target named is human Peroxisome Proliferator-activated Receptor delta (PPARd), PPARD (gene 5467) (UniProt Q03181). Briefly: ATG_PPARd_TRANS: Attagene TRANS-FACTORIAL HepG2 Assay for human Peroxisome Proliferator-activated Receptor delta (PPARd) (AID 2283002). The procedure, abridged:
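Read-out: reporter mRNA induction, quantified by fluorescent RT-PCR products resolved by capillary electrophoresis. Human HepG2 liver cells carried transiently transfected Gal4-UAS reporter constructs with chimeric NR-Gal4 fusions. Cells were dosed for 24 h; DMSO served as baseline.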

For test [3], the target named is Peroxisome proliferator-activated receptor gamma (Homo sapiens) (UniProt P37231). Briefly: ATG_PPARg_TRANS: Attagene TRANS-FACTORIAL HepG2 Assay for human Peroxisome Proliferator-activated Receptor-gamma (PPARg) (AID 2283007). Put shortly: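 Liver-derived HepG2 cells expressing an exogenous NR-Gal4 chimera alongside GAL4-UAS reporter genes; 24 h exposure. Fluorescence of reporter RT-PCR products, separated by capillary electrophoresis, gives mRNA induction relative to DMSO.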
Chain of Peroxisome proliferator-activated receptor gamma (Homo sapiens) (P37231 whole entry, looked up, the tested form may be a part): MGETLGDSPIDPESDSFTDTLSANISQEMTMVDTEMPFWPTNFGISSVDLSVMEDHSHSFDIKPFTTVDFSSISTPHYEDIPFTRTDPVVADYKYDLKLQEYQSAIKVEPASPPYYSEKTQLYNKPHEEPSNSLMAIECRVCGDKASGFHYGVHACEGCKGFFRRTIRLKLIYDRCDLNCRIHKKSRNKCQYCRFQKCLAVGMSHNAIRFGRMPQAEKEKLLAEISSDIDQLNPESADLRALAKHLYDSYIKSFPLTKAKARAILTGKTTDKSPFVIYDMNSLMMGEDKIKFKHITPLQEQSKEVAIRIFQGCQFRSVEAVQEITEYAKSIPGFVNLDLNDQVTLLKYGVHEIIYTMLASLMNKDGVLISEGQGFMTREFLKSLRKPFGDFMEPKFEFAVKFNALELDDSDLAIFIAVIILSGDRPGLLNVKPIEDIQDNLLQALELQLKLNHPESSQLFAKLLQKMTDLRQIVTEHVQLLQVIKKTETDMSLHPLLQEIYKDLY

The target of test [4] is Nuclear receptor subfamily 1 group I member 2 (Homo sapiens) (UniProt O75469). Briefly: ATG_PXR_TRANS: Attagene TRANS-FACTORIAL HepG2 Assay for human Pregnane X Receptor (PXR) (AID 2283008). The procedure, abridged: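 HepG2 cells transiently transfected with GAL4-UAS reporter units and PXR-Gal4 chimera, exposed 24 h. Reporter mRNA quantified by RT-PCR, fluorescent labelling, HpaI digestion and capillary electrophoresis; gain of signal vs DMSO.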
Chain of Nuclear receptor subfamily 1 group I member 2 (Homo sapiens) (O75469 whole entry, looked up, the tested form may be a part): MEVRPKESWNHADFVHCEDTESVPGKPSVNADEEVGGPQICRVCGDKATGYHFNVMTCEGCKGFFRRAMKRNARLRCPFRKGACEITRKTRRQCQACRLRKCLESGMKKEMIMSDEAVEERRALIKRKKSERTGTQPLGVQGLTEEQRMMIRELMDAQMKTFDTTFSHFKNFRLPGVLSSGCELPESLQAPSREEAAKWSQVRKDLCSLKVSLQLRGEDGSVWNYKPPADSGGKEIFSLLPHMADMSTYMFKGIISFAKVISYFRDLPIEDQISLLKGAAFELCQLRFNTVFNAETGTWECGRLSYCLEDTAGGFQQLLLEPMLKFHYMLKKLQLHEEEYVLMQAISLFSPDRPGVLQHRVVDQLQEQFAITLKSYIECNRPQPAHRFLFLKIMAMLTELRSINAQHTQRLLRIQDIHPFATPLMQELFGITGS

The target of test [5] is human RAR-related Orphan Receptor beta (RORb), RORB (gene 6096) (UniProt Q92753). Nature of the test: ATG_RORb_TRANS: Attagene TRANS-FACTORIAL HepG2 Assay for human RAR-related Orphan Receptor beta (RORb) (AID 2283010). The procedure, abridged: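 Readout is reporter-gene mRNA induction, detected as fluorescence after RT-PCR and capillary electrophoresis, fitted for gain of signal against DMSO controls. Transiently transfected HepG2 liver cells carrying GAL4-UAS reporter constructs were treated for 24 hours.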
Chain of human RAR-related Orphan Receptor beta (RORb), RORB (gene 6096) (Q92753 whole entry, looked up, the tested form may be a part): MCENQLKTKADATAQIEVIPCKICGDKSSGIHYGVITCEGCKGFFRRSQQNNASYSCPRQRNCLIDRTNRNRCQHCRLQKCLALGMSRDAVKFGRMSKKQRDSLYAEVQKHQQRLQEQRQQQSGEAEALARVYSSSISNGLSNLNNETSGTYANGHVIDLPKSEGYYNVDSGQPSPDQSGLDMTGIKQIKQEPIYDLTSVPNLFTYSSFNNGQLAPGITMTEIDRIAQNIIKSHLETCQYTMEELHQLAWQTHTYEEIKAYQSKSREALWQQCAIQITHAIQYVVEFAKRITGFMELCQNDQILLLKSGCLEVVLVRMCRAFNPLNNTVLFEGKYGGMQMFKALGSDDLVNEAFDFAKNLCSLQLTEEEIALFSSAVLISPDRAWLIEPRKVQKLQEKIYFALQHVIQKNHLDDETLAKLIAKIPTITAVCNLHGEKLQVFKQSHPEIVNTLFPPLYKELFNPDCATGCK

For test [6], the target named is human RAR-related Orphan Receptor gamma (RORg), RORC (gene 6097) (UniProt P51449). Nature of the test: ATG_RORg_TRANS: Attagene TRANS-FACTORIAL HepG2 Assay for human RAR-related Orphan Receptor gamma (RORg) (AID 2283011).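 As to AC50: potency for induction of reporter transcripts above DMSO so activators.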 Put shortly:
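First, HepG2 liver cells were transfected with GAL4-UAS-driven reporter constructs and the RORg-Gal4 fusion. Next, they were treated with chemical for 24 h. Finally, reporter mRNA was quantified by RT-PCR and capillary electrophoresis, with upward activity fitted against DMSO.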

Test [7] concerns the target Retinoic acid receptor RXR-alpha (Homo sapiens) (UniProt P19793). Nature of the test: ATG_RXRa_TRANS: Attagene TRANS-FACTORIAL HepG2 Assay for human Retinoid X Receptor alpha (RXRa) (AID 2283012). Put shortly:
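Transient transfection of human HepG2 with multiple GAL4-UAS reporter constructs; 24 h compound exposure; total RNA isolated, reverse-transcribed, PCR-amplified, 6-FAM labelled, HpaI-cut, resolved by capillary electrophoresis. Positive-direction fit versus DMSO.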

Test [8] addresses human Retinoid X Receptor beta (RXRb), RXRB (gene 6257) (UniProt P28702). Briefly: ATG_RXRb_TRANS: Attagene TRANS-FACTORIAL HepG2 Assay for human Retinoid X Receptor beta (RXRb) (AID 2283013). Put shortly:
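Transfect HepG2 with GAL4-UAS multi-reporter constructs (chimeric NR-Gal4, TRANS format); dose compound 24 h; isolate RNA, RT-PCR, FAM primer extension, HpaI digest; quantify by capillary electrophoresis; positive direction vs DMSO.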

Test [9] has as its target human Thyroid Receptor alpha (THRa1), THRA (gene 7067) (UniProt P10827). Nature of the test: ATG_THRa1_TRANS: Attagene TRANS-FACTORIAL HepG2 Assay for human Thyroid Receptor alpha (THRa1) (AID 2283014). The procedure, abridged:
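Reporter transcript induction, read by capillary electrophoresis of 6-FAM-labelled RT-PCR products, reflects activity of a transfected THRa1-Gal4 fusion in HepG2 liver cells. Cells were dosed for 24 h; activity was fitted in the positive direction against DMSO.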

For test [10], the target named is human Retinoic Acid Receptor beta (RARb), RARB (gene 5915) (UniProt P10826). Briefly: ATG_RARb_TRANS: Attagene TRANS-FACTORIAL HepG2 Assay for human Retinoic Acid Receptor beta (AID 2283004). Put shortly:
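Transient transfection of HepG2 with multiple reporter units → chemical dosing, 24 h → total RNA isolation → RT with oligo(dT) → reporter-specific PCR, 6-FAM primer extension, HpaI digest → capillary electrophoresis. Positive direction vs DMSO control.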

Test [11] addresses Retinoic acid receptor alpha (Homo sapiens) (UniProt P10276). Nature of the test: ATG_RARa_TRANS: Attagene TRANS-FACTORIAL HepG2 Assay for human Retinoic Acid Receptor alpha (RARa) (AID 2283005). Put shortly: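 HepG2 transiently transfected with multiplex GAL4-UAS reporter units including a human RARa–GAL4 chimera; 24 h compound exposure. Reporter mRNA quantified by RT-PCR, 6-FAM labeling and capillary electrophoresis; gain of signal versus DMSO.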

In test [12] the target is human Retinoic Acid Receptor gamma (RARg), RARG (gene 5916) (UniProt P13631). Nature of the test: ATG_RARg_TRANS: Attagene TRANS-FACTORIAL HepG2 Assay for human Retinoic Acid Receptor gamma (RARg) (AID 2283009). Put shortly: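 Transient transfection of HepG2 with multi-reporter constructs, then 24 h chemical treatment. Total RNA isolated, reverse-transcribed, PCR-amplified, fluorescently labelled and resolved by capillary electrophoresis; activity scored as mRNA induction versus DMSO.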

Read-out in test [13]: Intercellular Adhesion Molecule 1 (ICAM1), ICAM1 (gene 3383)
Briefly: BSK_3C_ICAM1: BioMAP Diversity Plus: 3C Assay for Intercellular Adhesion Molecule 1 (ICAM1) Biomarker Activity (AID 2283003; active = hit-call score of the fitted dose curve at least 0.9, where 1 is the maximum; inactive = score below 0.9). The conditions noted are these: primary human endothelial cells (HUVEC); actives raise or lower the signal. Put shortly:
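ICAM-1 levels measured by ELISA after HUVEC cultures in the 3C system had been dosed for 24 h. Gain or loss of signal relative to DMSO was fitted in both directions.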

Test [14] is described as follows: BSK_3C_Proliferation: Cell Proliferation Assessment in the BioMAP Diversity Plus: 3C Assay (AID 2283006; active = hit-call score of the fitted dose curve at least 0.9, where 1 is the maximum; inactive = score below 0.9;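 as to AC50: potency may reflect either rise or fall in cell number versus DMSO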). The conditions noted are these: primary human endothelial cells (HUVEC). The procedure, abridged:
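Read-out is total protein by SRB absorbance at 560 nm, taken as a proxy for relative cell number. Primary human umbilical vein endothelium cultured below confluence was dosed for 48 h, TCA-fixed and SRB-stained; curves were fitted bidirectionally versus DMSO.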

Read-out in test [15]: E-selectin (Homo sapiens) (UniProt P16581)
Nature of the test: BSK_3C_Eselectin: BioMAP Diversity Plus: 3C Assay for Eselectin Biomarker Activity (AID 2283015; active = hit-call score of the fitted dose curve at least 0.9, where 1 is the maximum; inactive = score below 0.9;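 as to outcome: cell surface E-selectin protein quantified by ELISA 24 h after dosing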). The conditions noted are these: primary human endothelial cells (HUVEC); actives raise or lower the signal. Put shortly:
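ELISA read-out of E-selectin on endothelial monolayers after 24 h chemical treatment. Human umbilical vein primary cells served as the system, with DMSO defining baseline activity for bidirectional fitting.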

Read-out in test [16]: Interleukin-1 alpha (IL1a), IL1A (gene 3552)
Nature of the test: BSK_BE3C_IL1a: BioMAP Diversity Plus: BE3C Assay for Interleukin-1 alpha (IL1a) Biomarker Activity (AID 2283016; active = hit-call score of the fitted dose curve at least 0.9, where 1 is the maximum; inactive = score below 0.9). The conditions noted are these: primary human bronchial epithelial cells; actives raise or lower the signal. Put shortly: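 BE3C primary human bronchial epithelium; cpd 24 h; IL-1a by ELISA; bidirectional fit vs DMSO; parallel SRB (0.1% SRB, 10% TCA fix, 560 nm) for cytotoxicity.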

Read-out in test [17]: Monocyte Chemoattractant Protein-1 (MCP1), CCL2 (gene 6347)
Nature of the test: BSK_3C_MCP1: BioMAP Diversity Plus: 3C Assay for Monocyte Chemoattractant Protein-1 (MCP1) Biomarker Activity (AID 2283017; active = hit-call score of the fitted dose curve at least 0.9, where 1 is the maximum; inactive = score below 0.9). The conditions noted are these: primary human endothelial cells (HUVEC); actives raise or lower the signal. The procedure, abridged: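 ELISA read-out of MCP-1 from human umbilical vein endothelial cell cultures harvested 24 h post-dosing. Gain or loss of signal was fitted relative to DMSO.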

Read-out in test [18]: Monocyte Chemoattractant Protein-1 (MCP1), CCL2 (gene 6347)
Nature of the test: BSK_4H_MCP1: BioMAP Diversity Plus: 4H Assay for Monocyte Chemoattractant Protein-1 (MCP1) Biomarker Activity (AID 2283018; active = hit-call score of the fitted dose curve at least 0.9, where 1 is the maximum; inactive = score below 0.9). The conditions noted are these: primary human endothelial cells (HUVEC); actives raise or lower the signal. The procedure, abridged:
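ELISA read-out of MCP-1 from human vascular endothelial primary cells taken at 24 hours after compound exposure. Activity was fitted in both directions relative to DMSO, which served as negative control.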

Read-out in test [19]: Human Leukocyte Antigen - DR isotype (HLADR), HLA-DRA (gene 3122)
Briefly: BSK_3C_HLADR: BioMAP Diversity Plus: 3C Assay for Human Leukocyte Antigen - DR isotype (HLADR) Biomarker Activity (AID 2283019; active = hit-call score of the fitted dose curve at least 0.9, where 1 is the maximum; inactive = score below 0.9). The conditions noted are these: primary human endothelial cells (HUVEC); actives raise or lower the signal. Put shortly: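 ELISA readout of surface HLA-DR on human umbilical vein endothelium, taken 24 h after chemical treatment. Gain- and loss-of-signal were both fitted relative to DMSO.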

Read-out in test [20]: Interleukin-8 (IL8), CXCL8 (gene 3576)
Briefly: BSK_3C_IL8: BioMAP Diversity Plus: 3C Assay for Interleukin-8 (IL8) Biomarker Activity (AID 2283020; active = hit-call score of the fitted dose curve at least 0.9, where 1 is the maximum; inactive = score below 0.9). The conditions noted are these: primary human endothelial cells (HUVEC); actives raise or lower the signal. Put shortly: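 ELISA read-out of IL-8 from human umbilical vein endothelium, measured 24 h after chemical dosing. Activity is expressed relative to DMSO negative control, with both increases and decreases fitted.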

Inconclusive results are not listed. Activity calls are given as the source filed them. The calls were made as follows, unless noted: active = hit-call score of the fitted dose curve at least 0.9, where 1 is the maximum; inconclusive = response in the unintended direction; inactive = score below 0.9.

Chain of human Peroxisome Proliferator-activated Receptor delta (PPARd), PPARD (gene 5467) (Q03181 whole entry, looked up, the tested form may be a part): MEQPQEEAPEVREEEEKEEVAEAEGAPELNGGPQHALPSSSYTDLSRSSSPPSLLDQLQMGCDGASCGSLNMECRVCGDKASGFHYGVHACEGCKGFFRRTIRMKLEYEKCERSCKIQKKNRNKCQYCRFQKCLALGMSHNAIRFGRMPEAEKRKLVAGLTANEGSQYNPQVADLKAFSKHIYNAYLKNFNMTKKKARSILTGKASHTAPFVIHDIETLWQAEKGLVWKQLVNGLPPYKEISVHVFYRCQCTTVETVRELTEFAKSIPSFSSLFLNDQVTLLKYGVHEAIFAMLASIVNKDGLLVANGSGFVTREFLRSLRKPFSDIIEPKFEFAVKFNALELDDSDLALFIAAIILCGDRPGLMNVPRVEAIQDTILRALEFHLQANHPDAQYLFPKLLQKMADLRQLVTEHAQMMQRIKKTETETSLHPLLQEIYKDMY
Chain of Retinoic acid receptor RXR-alpha (Homo sapiens) (P19793 whole entry, looked up, the tested form may be a part): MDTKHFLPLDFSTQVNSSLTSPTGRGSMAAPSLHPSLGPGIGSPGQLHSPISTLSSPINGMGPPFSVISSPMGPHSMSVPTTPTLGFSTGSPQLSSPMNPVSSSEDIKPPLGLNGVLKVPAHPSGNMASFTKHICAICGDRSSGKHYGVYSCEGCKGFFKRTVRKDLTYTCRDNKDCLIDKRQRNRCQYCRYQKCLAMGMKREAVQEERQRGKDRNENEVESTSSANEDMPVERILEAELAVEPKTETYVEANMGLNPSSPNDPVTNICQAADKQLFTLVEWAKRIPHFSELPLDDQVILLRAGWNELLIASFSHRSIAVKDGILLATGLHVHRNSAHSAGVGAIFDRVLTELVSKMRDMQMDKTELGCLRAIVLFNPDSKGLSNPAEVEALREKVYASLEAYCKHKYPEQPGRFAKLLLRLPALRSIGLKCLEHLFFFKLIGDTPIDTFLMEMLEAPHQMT
Chain of human RAR-related Orphan Receptor gamma (RORg), RORC (gene 6097) (P51449 whole entry, looked up, the tested form may be a part): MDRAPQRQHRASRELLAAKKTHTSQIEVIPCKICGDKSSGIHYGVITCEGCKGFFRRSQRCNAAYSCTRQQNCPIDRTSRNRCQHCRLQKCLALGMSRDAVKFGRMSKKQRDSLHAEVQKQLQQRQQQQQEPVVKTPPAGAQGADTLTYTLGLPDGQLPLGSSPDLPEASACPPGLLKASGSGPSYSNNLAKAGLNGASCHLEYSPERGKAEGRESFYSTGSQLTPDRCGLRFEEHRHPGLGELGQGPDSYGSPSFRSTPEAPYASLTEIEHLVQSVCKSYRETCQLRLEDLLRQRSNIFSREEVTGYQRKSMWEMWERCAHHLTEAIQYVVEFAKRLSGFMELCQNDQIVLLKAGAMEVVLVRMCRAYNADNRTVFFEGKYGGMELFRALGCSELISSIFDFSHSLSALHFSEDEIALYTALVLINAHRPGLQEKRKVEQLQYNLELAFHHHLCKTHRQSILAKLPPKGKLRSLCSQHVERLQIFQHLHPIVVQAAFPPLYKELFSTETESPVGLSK
Chain of human Peroxisome Proliferator-activated Receptor alpha (PPARa), PPARA (gene 5465) (Q07869 whole entry, looked up, the tested form may be a part): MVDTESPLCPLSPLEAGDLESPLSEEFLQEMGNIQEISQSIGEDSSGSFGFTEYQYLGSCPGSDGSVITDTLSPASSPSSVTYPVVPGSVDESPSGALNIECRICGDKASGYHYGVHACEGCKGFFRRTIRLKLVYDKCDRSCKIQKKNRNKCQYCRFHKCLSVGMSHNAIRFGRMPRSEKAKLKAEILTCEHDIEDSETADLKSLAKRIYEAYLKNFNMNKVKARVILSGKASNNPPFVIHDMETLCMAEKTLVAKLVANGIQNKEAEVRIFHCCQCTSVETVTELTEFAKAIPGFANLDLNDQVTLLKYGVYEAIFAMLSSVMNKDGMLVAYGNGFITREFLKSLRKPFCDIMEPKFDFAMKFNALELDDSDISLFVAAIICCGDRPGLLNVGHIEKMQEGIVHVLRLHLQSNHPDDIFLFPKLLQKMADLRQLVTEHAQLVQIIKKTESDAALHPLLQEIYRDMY
Chain of human Thyroid Receptor alpha (THRa1), THRA (gene 7067) (P10827 whole entry, looked up, the tested form may be a part): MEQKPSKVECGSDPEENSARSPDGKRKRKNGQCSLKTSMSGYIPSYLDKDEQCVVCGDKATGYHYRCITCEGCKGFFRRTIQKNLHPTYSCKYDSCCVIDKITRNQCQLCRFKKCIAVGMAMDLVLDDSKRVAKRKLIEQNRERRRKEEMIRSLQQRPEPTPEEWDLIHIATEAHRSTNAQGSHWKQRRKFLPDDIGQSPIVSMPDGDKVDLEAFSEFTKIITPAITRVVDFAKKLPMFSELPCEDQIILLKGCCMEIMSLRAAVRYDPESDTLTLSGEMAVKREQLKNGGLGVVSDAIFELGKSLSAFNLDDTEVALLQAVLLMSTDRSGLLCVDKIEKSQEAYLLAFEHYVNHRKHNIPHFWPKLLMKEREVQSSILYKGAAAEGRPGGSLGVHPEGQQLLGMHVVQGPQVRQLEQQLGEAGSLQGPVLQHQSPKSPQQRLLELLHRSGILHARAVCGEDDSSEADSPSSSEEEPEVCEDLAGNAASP
Chain of E-selectin (Homo sapiens) (P16581 whole entry, looked up): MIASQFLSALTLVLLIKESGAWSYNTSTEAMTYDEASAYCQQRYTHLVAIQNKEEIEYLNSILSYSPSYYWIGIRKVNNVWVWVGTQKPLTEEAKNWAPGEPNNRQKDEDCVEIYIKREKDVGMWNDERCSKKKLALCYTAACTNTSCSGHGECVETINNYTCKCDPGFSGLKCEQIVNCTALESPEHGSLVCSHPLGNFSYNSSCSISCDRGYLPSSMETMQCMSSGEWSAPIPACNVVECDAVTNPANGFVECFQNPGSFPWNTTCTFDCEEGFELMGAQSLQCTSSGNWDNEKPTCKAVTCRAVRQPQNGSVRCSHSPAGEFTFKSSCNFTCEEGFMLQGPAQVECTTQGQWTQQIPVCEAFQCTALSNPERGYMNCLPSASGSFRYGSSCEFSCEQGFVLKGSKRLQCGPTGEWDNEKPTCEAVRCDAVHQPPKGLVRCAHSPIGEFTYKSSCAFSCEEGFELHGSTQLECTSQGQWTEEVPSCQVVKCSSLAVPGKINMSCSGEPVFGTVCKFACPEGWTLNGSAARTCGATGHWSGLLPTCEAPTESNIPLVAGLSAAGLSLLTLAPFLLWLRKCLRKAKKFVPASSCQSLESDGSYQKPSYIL
Chain of human Retinoid X Receptor beta (RXRb), RXRB (gene 6257) (P28702 whole entry, looked up, the tested form may be a part): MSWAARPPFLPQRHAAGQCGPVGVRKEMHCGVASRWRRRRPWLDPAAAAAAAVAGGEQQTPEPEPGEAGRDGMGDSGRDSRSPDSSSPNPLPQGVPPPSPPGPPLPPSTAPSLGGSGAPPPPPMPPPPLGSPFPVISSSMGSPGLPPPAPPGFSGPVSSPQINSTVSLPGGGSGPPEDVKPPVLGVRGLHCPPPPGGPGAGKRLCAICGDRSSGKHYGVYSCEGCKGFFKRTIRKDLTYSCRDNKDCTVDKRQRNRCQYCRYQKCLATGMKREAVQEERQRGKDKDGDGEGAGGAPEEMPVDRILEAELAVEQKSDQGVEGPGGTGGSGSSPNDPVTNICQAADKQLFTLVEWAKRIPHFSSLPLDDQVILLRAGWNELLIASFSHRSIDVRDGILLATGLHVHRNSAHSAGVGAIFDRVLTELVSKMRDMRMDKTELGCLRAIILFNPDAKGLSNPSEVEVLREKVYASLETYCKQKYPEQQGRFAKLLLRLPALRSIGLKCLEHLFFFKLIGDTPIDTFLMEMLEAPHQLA

On to `COc1cc(C)cc(O)c1`, for which the molecule was classed as inactive in [1], in test [2], in test [3], in [4], in [5] and in test [6]. The molecule was called inactive in test [7], in [8] and in test [9].
As for `O=C(O)CN(CCN(CC(=O)O)CC(=O)O)CCN(CC(=O)O)CC(=O)O`, the molecule was called inactive in test [1], in test [2], in test [10], in [11], in [3] and in test [12]. Moreover, the molecule was classed as inactive in [5], in test [6] and in [7].
On to `C=CC(C)(CCC=C(C)C)OC=O` (configuration not stated), for which the result in test [1], in test [2], in [3], in test [4], in test [5] and in test [6] was inactive. Also, the outcome in test [9] was inactive.
In the case of `Cc1ccc(Nc2ccc(O)c3c2C(=O)c2ccccc2C3=O)cc1`, the result in [1], in [2], in test [13], in [14], in test [3] and in [4] was inactive. The call in test [7], in test [9], in test [15], in [16], in [17] and in test [18] was inactive. Further, the result in test [19] and in [20] was inactive.
On to `CC(C)(COC(=O)c1ccccc1)COC(=O)c1ccccc1`, for which the result in test [1], in test [2], in [13], in [3], in test [4] and in [8] was inactive. Also, the molecule was called inactive in test [9], in test [16] and in test [20]. Further, the AC50 in [14] is 22.2 µM (active); in test [15] it was 20 µM (active); in test [17], 34.4 µM (active); in test [18] it was 11.3 µM (active); in test [19], 27.8 µM (active).
On to `C[C@H]1C[C@@H]2[C@H]([C@@H](O)C[C@@]3(C)[C@H]2CC[C@]3(O)C(=O)CO)[C@@]2(C)C=CC(=O)C=C12`, for which the result in [1], in test [2], in [13], in [14], in test [4] and in [7] was inactive. In addition, the result in test [8], in test [9], in [15], in [16], in [17] and in test [18] was inactive. The result in test [19] and in test [20] was inactive.
As to `O=Nc1ccc(Nc2ccccc2)cc1`, the molecule was called inactive in [1], in [2], in [4], in [5] and in test [7]. Besides, the concentration at half-maximal activity (AC50) in test [3] was 26.6 µM (active); in test [6] it was 40.4 µM (active).
`CC1(C)C(=O)N(Br)C(=O)N1Cl`: the outcome in [1], in test [2], in test [11], in test [3] and in [9] was inactive.
With `CC1CCC(C(C)CS)CC1S` (configuration not stated), the AC50 in test [1] is 53.7 µM (active); in test [13], 27.4 µM (active); in test [14], 25.7 µM (active); in test [3], 41 µM (active); in test [4], 2.84 µM (active); in [8], 59.9 µM (active). In addition, the AC50 in [15] is 30.6 µM (active); in test [16] it was 20 µM (active); in [17], 20 µM (active); in test [18], 20 µM (active); in test [19], 35.1 µM (active). The molecule was classed as inactive in test [2], in [12] and in test [20].
Turning to `CCN(CC)c1ccc(C(=C2C=CC(=[N+](CC)CC)C=C2)c2ccc(S(=O)(=O)O)cc2S(=O)(=O)[O-])cc1`, the molecule was called inactive in test [1], in test [2], in test [3], in [4], in [5] and in [6]. Also, the molecule was called inactive in test [7] and in [9]. In [8], the AC50 was 100 µM (active).

A word on the AC50: it is the concentration giving half of the maximal activity seen.
